PubChem BioAssay (EPA / NIEHS)
Active and inactive are the calls of the source. The calls were made as follows: active = hit-call score of the fitted dose curve at least 0.9, where 1 is the maximum; inactive = score below 0.9.

What was measured:
Conditions in all cases: mRNA level, 48 h; actives raise or lower the signal
[1] = read-out: Peroxisomal acyl-coenzyme A oxidase 1 (ACOX1) gene, ACOX1 (gene 51); test: LTEA_HepaRG_ACOX1: Life Technologies and Expression Analysis (LTEA) Assay for Peroxisomal acyl-coenzyme A oxidase 1 (ACOX1) gene using HepaRG (AID 2283467)
How it was run: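 Measured by qRT-PCR against three housekeeping genes: ACOX1 transcript change in human HepaRG cells after 48 h dosing. Concentrations ran up to 100 uM in half-log steps. Curves were fitted bidirectionally relative to 0.5% DMSO.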

[2] = read-out: Bcl-2 (BAD) gene, BAD (gene 572); test: LTEA_HepaRG_BAD: Life Technologies and Expression Analysis (LTEA) Assay for Bcl-2 (BAD) gene using HepaRG (AID 2283469)
How it was run: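 BAD transcript change, measured by qRT-PCR against three housekeeping genes and fitted in both directions relative to 0.5% DMSO, after 48 h chemical treatment of human HepaRG liver cells at concentrations up to 100 uM.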

[3] = read-out: Bcl-2 (BAX) gene, BAX (gene 581); test: LTEA_HepaRG_BAX: Life Technologies and Expression Analysis (LTEA) Assay for Bcl-2 (BAX) gene using HepaRG (AID 2283470)
How it was run: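 Differentiated HepaRG cells exposed 48 h in serum-free induction medium, eight half-log concentrations from 100 uM, in duplicate, 0.5% DMSO vehicle. BAX mRNA by TaqMan qRT-PCR, normalised to ACTB, GAPDH and POLR2A.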

[4] = read-out: adenosine kinase (ADK) gene, ADK (gene 132); test: LTEA_HepaRG_ADK: Life Technologies and Expression Analysis (LTEA) Assay for adenosine kinase (ADK) gene using HepaRG (AID 2283471)
How it was run: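 HepaRG (human liver), 48 h chemical exposure, 8-pt half-log series, top 100 uM, 0.5% DMSO vehicle. Readout: ADK mRNA by qRT-PCR vs housekeeping genes; bidirectional curve fit relative to DMSO baseline.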

[5] = read-out: Alpha-fetoprotein (AFP) gene, AFP (gene 174); test: LTEA_HepaRG_AFP: Life Technologies and Expression Analysis (LTEA) Assay for Alpha-fetoprotein (AFP) gene using HepaRG (AID 2283472)
How it was run: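 Differentiated human HepaRG cells exposed 48 h in serum-free induction medium, 8-point half-log series from 100 uM in 0.5% DMSO, duplicate. AFP mRNA by qRT-PCR, normalized to ACTB, GAPDH, POLR2A; bidirectional fit vs DMSO.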

BCL2L11 (gene 10018) = test: LTEA_HepaRG_BCL2L11: Life Technologies and Expression Analysis (LTEA) Assay for Bcl-2 (BCL2L11) gene using HepaRG (AID 2283473)
How it was run: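 Read-out is BCL2L11 transcript level by qRT-PCR, normalized to three housekeeping genes and fitted bidirectionally against 0.5% DMSO vehicle. HepaRG cells received chemicals for 48 h in serum-free induction medium, 100 uM down in half-log dilutions.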

[6] = read-out: Apolipoprotein A-V (APOA5) gene, APOA5 (gene 116519); test: LTEA_HepaRG_APOA5: Life Technologies and Expression Analysis (LTEA) Assay for Apolipoprotein A-V (APOA5) gene using HepaRG (AID 2283474)
How it was run: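 Readout is APOA5 transcript level by qRT-PCR on Fluidigm dynamic arrays, normalized to three housekeeping genes. HepaRG cultures received chemicals for 48 h at up to 100 uM (half-log steps, 0.5% DMSO), with gain or loss scored relative to DMSO.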

[7] = read-out: Apoptosis regulator Bcl-2 (Homo sapiens) (UniProt P10415); test: LTEA_HepaRG_BCL2: Life Technologies and Expression Analysis (LTEA) Assay for Bcl-2 gene using HepaRG (AID 2283475)
How it was run: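 Differentiated human HepaRG cells in serum-free induction medium exposed 48 h, in duplicate, to 8-point half-log series from 100 uM in 0.5% DMSO. BCL2 mRNA by qRT-PCR (TaqMan/Fluidigm), normalized to ACTB, GAPDH, POLR2A; bidirectional fit against DMSO.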

[8] = read-out: Bcl-2 (BID) gene, BID (gene 637); test: LTEA_HepaRG_BID: Life Technologies and Expression Analysis (LTEA) Assay for Bcl-2 (BID) gene using HepaRG (AID 2283476)
How it was run: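 Gene expression by qRT-PCR in HepaRG cells after 48 h exposure, duplicate wells, eight half-log concentrations topping at 100 uM in 0.5% DMSO. Normalized to ACTB, GAPDH, POLR2A; bidirectional fitting relative to DMSO.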

Caspase-3 (Homo sapiens) = Caspase-3 (Homo sapiens) (UniProt P42574); test: LTEA_HepaRG_CASP3: Life Technologies and Expression Analysis (LTEA) Assay for cysteine-aspartic acid protease (CASP3) using HepaRG (AID 2283477)
Chain of Caspase-3 (Homo sapiens) (P42574 whole entry, looked up): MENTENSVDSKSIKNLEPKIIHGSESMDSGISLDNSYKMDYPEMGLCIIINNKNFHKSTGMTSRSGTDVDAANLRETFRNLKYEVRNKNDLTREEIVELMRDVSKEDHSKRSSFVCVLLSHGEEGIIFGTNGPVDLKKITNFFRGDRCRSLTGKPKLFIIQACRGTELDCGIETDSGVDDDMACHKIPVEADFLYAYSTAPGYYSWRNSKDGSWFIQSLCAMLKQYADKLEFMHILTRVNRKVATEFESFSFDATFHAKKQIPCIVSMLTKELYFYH
How it was run: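 Read-out is CASP3 mRNA level by TaqMan qRT-PCR in human HepaRG cells after 48 h chemical exposure. Eight half-log concentrations topping at 100 uM were tested in 0.5% DMSO; gain or loss was fitted relative to DMSO.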

[9] = read-out: Cytochrome P450 (CYP24A1), CYP24A1 (gene 1591); test: LTEA_HepaRG_CYP24A1: Life Technologies and Expression Analysis (LTEA) Assay for Cytochrome P450 (CYP24A1) using HepaRG (AID 2283478)
How it was run: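 HepaRG, 48 h chemical exposure, 8-pt half-log CRC from 100 uM, 0.5% DMSO vehicle, duplicates. Endpoint: CYP24A1 mRNA by Fluidigm TaqMan qRT-PCR, normalized ACTB/GAPDH/POLR2A; gain/loss fit vs DMSO.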

[10] = read-out: Cytochrome P450 (CYP1A2), CYP1A2 (gene 1544); test: LTEA_HepaRG_CYP1A2: Life Technologies and Expression Analysis (LTEA) Assay for Cytochrome P450 (CYP1A2) using HepaRG (AID 2283479)
How it was run: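 CYP1A2 transcript induction or loss, quantified by Fluidigm qRT-PCR against three housekeeping genes, was fitted bidirectionally against 0.5% DMSO controls. Human HepaRG cells received eight half-log concentrations from 100 uM over 48 h.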

[11] = read-out: Cytochrome P450 (CYP2B6), CYP2B6 (gene 1555); test: LTEA_HepaRG_CYP2B6: Life Technologies and Expression Analysis (LTEA) Assay for Cytochrome P450 (CYP2B6) using HepaRG (AID 2283481)
How it was run: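 HepaRG cells plated 48 h, switched to serum-free induction medium, then dosed 48 h (8 points, half-log from 100 uM, 0.5% DMSO). RNA isolated; CYP2B6 expression measured by qRT-PCR; gain or loss fitted relative to DMSO.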

[12] = read-out: Cytochrome P450 2C19 (Homo sapiens) (UniProt P33261); test: LTEA_HepaRG_CYP2C19: Life Technologies and Expression Analysis (LTEA) Assay for CYP2C19 using HepaRG (AID 2283482)
How it was run: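 Transcript levels of CYP2C19 were quantified by qRT-PCR after HepaRG cells were treated for 48 hours with test chemicals up to 100 uM (eight half-log concentrations, 0.5% DMSO vehicle). Gain or loss of signal was fitted relative to DMSO.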

CYP2C8 (gene 1558) = test: LTEA_HepaRG_CYP2C8: Life Technologies and Expression Analysis (LTEA) Assay for CYP2C8 using HepaRG (AID 2283483)
How it was run: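 CYP2C8 mRNA induction or loss, by qRT-PCR normalized to ACTB/GAPDH/POLR2A, is read in HepaRG cells after 48 h treatment. Concentrations run from 100 uM down in half-log dilutions, with 0.5% DMSO as vehicle and baseline.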

CYP2C9 (gene 1559) = test: LTEA_HepaRG_CYP2C9: Life Technologies and Expression Analysis (LTEA) Assay for CYP2C9 using HepaRG (AID 2283484)
How it was run: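 Cells plated 48 h, switched to serum-free induction medium, then treated in duplicate for 48 h at eight concentrations (max 100 uM, 0.5% DMSO). RNA then analysed by qRT-PCR for CYP2C9; curves fitted in both directions relative to DMSO.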

CYP2E1 (gene 1571) = test: LTEA_HepaRG_CYP2E1: Life Technologies and Expression Analysis (LTEA) Assay for CYP2E1 using HepaRG (AID 2283485)
How it was run: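 HepaRG cells, plated 48 h, then exposed 48 h in serum-free induction medium to eight half-log concentrations from 100 uM in 0.5% DMSO, duplicate. CYP2E1 mRNA by qRT-PCR, normalized to ACTB/GAPDH/POLR2A; bidirectional fit versus DMSO.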

CYP4A11 (gene 1579) = test: LTEA_HepaRG_CYP4A11: Life Technologies and Expression Analysis (LTEA) Assay for CYP4A11 using HepaRG (AID 2283486)
How it was run: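 HepaRG, 48 h chem exposure, 8 conc (100 uM top, half-log), 0.5% DMSO vehicle; qRT-PCR readout, housekeeping-gene normalized; bidirectional curve fit vs DMSO baseline.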

[13] = read-out: cysteine-aspartic acid protease (CASP8), CASP8 (gene 841); test: LTEA_HepaRG_CASP8: Life Technologies and Expression Analysis (LTEA) Assay for cysteine-aspartic acid protease (CASP8) using HepaRG (AID 2283480)
How it was run: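 HepaRG, 48 h exposure, duplicate wells; 8 conc, half-log from 100 uM, 0.5% DMSO. Serum-free induction medium. CASP8 mRNA by TaqMan qRT-PCR, norm. ACTB/GAPDH/POLR2A; gain/loss fitted vs DMSO.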

Measured: AC50

Chain of Cytochrome P450 2C19 (Homo sapiens) (P33261 whole entry, looked up): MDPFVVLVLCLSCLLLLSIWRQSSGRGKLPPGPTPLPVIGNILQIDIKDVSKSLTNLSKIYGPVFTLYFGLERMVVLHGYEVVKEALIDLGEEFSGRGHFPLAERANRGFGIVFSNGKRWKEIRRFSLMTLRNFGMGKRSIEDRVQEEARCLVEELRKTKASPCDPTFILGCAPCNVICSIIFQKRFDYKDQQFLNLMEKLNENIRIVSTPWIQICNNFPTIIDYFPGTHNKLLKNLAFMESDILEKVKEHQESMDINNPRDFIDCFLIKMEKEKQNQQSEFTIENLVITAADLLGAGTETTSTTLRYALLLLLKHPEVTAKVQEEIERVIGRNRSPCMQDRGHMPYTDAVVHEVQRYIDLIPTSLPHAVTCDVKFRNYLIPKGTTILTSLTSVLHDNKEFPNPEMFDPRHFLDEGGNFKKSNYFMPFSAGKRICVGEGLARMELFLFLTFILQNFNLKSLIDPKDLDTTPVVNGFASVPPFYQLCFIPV
Chain of Apoptosis regulator Bcl-2 (Homo sapiens) (P10415 whole entry, looked up): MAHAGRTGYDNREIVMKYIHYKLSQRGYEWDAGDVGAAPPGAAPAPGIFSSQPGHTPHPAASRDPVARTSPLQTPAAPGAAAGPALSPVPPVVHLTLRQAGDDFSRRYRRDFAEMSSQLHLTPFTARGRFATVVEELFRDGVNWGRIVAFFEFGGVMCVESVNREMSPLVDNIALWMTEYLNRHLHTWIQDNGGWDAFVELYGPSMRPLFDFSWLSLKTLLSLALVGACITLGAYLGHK

O=NN(c1ccccc1)c1ccccc1
active: [4] 11.8 µM | BCL2L11 (gene 10018) 50 µM | [6] 76.1 µM | [8] 78.2 µM | [10] 50 µM | [11] 10.6 µM | [12] 7.3 µM | CYP2C9 (gene 1559) 0.273 µM | CYP4A11 (gene 1579) 50 µM
inactive: [1] | [2] | [3] | [5] | [7] | Caspase-3 (Homo sapiens) | [9] | CYP2C8 (gene 1558) | CYP2E1 (gene 1571)

c1ccc(-c2ccccc2)cc1
inactive: [1] | [2] | [3] | [4] | [5] | BCL2L11 (gene 10018) | [6] | [7] | [8] | Caspase-3 (Homo sapiens) | [9] | [10] | [11] | [12] | CYP2C8 (gene 1558) | CYP2C9 (gene 1559) | CYP2E1 (gene 1571) | CYP4A11 (gene 1579)

O=C(N[C@H]1CN2CCC1CC2)c1cc2ccoc2cn1
active: [10] 50 µM | [11] 50 µM
inactive: [1] | [2] | [3] | [4] | [5] | BCL2L11 (gene 10018) | [6] | [7] | [8] | Caspase-3 (Homo sapiens) | [9] | [12] | CYP2C8 (gene 1558) | CYP2C9 (gene 1559) | CYP2E1 (gene 1571) | CYP4A11 (gene 1579)

CN(C)c1nc(=O)n(C2CCCCC2)c(=O)n1C
active: [11] 33.6 µM
inactive: [1] | [2] | [3] | [4] | [5] | BCL2L11 (gene 10018) | [6] | [7] | [8] | Caspase-3 (Homo sapiens) | [9] | [10] | [12] | CYP2C8 (gene 1558) | CYP2C9 (gene 1559) | CYP2E1 (gene 1571) | CYP4A11 (gene 1579)

O=C(O)C(F)(F)C(F)(F)C(F)(F)C(F)(F)C(F)(F)C(F)(F)C(F)(F)C(F)(F)C(F)(F)F
active: [1] 78.4 µM | [3] 12.6 µM | [4] 81.1 µM | [5] 23 µM | BCL2L11 (gene 10018) 12.1 µM | [6] 30.8 µM | [8] 90.6 µM | Caspase-3 (Homo sapiens) 82.5 µM | [10] 22.2 µM | [13] 86 µM | [11] 80.1 µM | [12] 81.1 µM | CYP2C8 (gene 1558) 76.6 µM | CYP2C9 (gene 1559) 74.2 µM | CYP2E1 (gene 1571) 25.4 µM | CYP4A11 (gene 1579) 81.5 µM
inactive: [2] | [7] | [9]
